Results from PubChem BioAssay (EPA / NIEHS).
“And” between values parts separate entries of the source, which are not always exact repeats. Identical values can stand only once. Some structures have more than one record in an assay (separate samples or runs), and their calls can disagree. The source made the active and inactive calls. How the source made its calls: active means hit-call score of the fitted dose curve at least 0.9, where 1 is the maximum; inactive means score below 0.9.

Experiments:
[1] = ATG_CRE_CIS: Attagene CIS-FACTORIAL HepG2 Assay for human cAMP Responsive Element (CRE) binding protein 3 (AID 2282926); conditions: HepG2 CRE cis-reporter, Attagene multiplexed mRNA; actives raise or lower the signal
In short: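 HepG2 cells transiently transfected with cis-element-driven multiple reporter transcription units; CRE reporter mRNA measured 24 h after dosing by RT-PCR, 6-FAM labelling, HpaI digestion and capillary electrophoresis. Bidirectional fit versus DMSO baseline.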

[2] = biological target: CCAAT/enhancer-binding protein beta (Homo sapiens) (UniProt P17676); test: ATG_C_EBP_CIS: Attagene CIS-FACTORIAL HepG2 Assay for human CCAAT/Enhancer Binding Protein (C/EBP) beta (AID 2282927); conditions: HepG2 Attagene cis-factorial transcription factor reporter; actives raise or lower the signal
In short: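 Transiently transfected HepG2 (MRTU library, endogenous TF-driven promoters); 24 h dosing; total RNA → oligo(dT) RT → PCR → 6-FAM primer extension → HpaI digest → CE; fit bidirectionally vs DMSO.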

[3] = ATG_CMV_CIS: Attagene CIS-FACTORIAL HepG2 Assay for human CMV (Internal Marker) (AID 2282928); conditions: HepG2 CMV promoter reporter, transcription factor profiling; actives raise or lower the signal;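 further: endpoint acts as a background internal control marker rather than a target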
In short: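 CMV internal-marker background readout in transiently transfected HepG2 cells bearing cis-regulated reporter units. Reporter mRNA is measured 24 h after dosing by RT-PCR and capillary electrophoresis, with bidirectional fitting against DMSO.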

[4] = ATG_DR4_LXR_CIS: Attagene CIS-FACTORIAL HepG2 Assay for human Liver X Receptor (LXR), DR4 submotif (AID 2282929); conditions: HepG2 Attagene DR4 cis-reporter, mRNA transcription; actives raise or lower the signal
In short: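 HepG2 cells transiently transfected with cis-promoter-driven multiplexed reporter units (DR4 element) were dosed for 24 h. Reporter mRNA was quantified by RT-PCR, fluorescent primer extension, HpaI digestion and capillary electrophoresis; bidirectional fitting versus DMSO baseline.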

[5] = biological target: Aryl hydrocarbon receptor (Homo sapiens) (UniProt P35869); test: ATG_Ahr_CIS: Attagene CIS-FACTORIAL HepG2 Assay for human Aryl Hydrocarbon Receptor (Ahr) (AID 2282930); conditions: HepG2 AhR cis-factorial reporter transcription; actives raise or lower the signal
In short: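 Read-out: reporter mRNA quantified by RT-PCR with fluorescent primer extension and capillary electrophoresis. Human HepG2 liver cells carried transfected cis-promoter reporter units and were exposed to chemical for 24 h; gain or loss fitted relative to DMSO.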

[6] = ATG_AP_1_CIS: Attagene CIS-FACTORIAL HepG2 Assay for human Activator Protein 1 (AP-1) (AID 2282931); conditions: HepG2 Attagene cis-factorial AP-1 reporter mRNA; actives raise or lower the signal
In short: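 HepG2 cells transiently transfected with cis-element-driven multiplex reporter units; 24 h compound exposure. Reporter mRNA quantified by RT-PCR, FAM-labelled fragments resolved by capillary electrophoresis; bidirectional fit versus DMSO baseline.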

[7] = ATG_BRE_CIS: Attagene CIS-FACTORIAL HepG2 Assay for human Bone Morphogenetic Protein (BMP) Response Element (BRE) (AID 2282933); conditions: HepG2 BMP response element reporter, Attagene transcription factor profiling; actives raise or lower the signal
In short: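 Endogenous transcription factor activity at a BMP response element was monitored in transfected HepG2 cells 24 h after dosing. Fluorescent RT-PCR products were resolved by capillary electrophoresis, and activity was fitted in both directions versus DMSO.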

[8] = biological target: Retinoic acid receptor alpha (Homo sapiens) (UniProt P10276); test: ATG_DR5_RAR_CIS: Attagene CIS-FACTORIAL HepG2 Assay for human Retinoic Acid Receptor Alpha (RARE), DR5 submotif (AID 2282934); conditions: HepG2 Attagene cis-factorial RARE DR5 reporter, mRNA; actives raise or lower the signal;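 on AC50: reporter responds to endogenous RAR alpha beta and gamma in HepG2 not RARA alone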
In short: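 Read-out: DR5-driven reporter transcript measured by RT-PCR, 6-FAM primer extension, HpaI digest and capillary electrophoresis. Human HepG2 liver cells carry transiently transfected cis-element reporter constructs; dosing lasts 24 h. Gain or loss of signal fitted against DMSO baseline.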

[9] = biological target: Transcription factor E2F1 (Homo sapiens) (UniProt Q01094); test: ATG_E2F_CIS: Attagene CIS-FACTORIAL HepG2 Assay for human E2F Transcription Factor 1 (AID 2282935); conditions: HepG2 Attagene cis-reporter, E2F reporter RNA transcripts; actives raise or lower the signal
In short: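 Endogenous E2F1 activity read through cis-promoter reporter units transfected into HepG2. After 24 h compound treatment, reporter mRNA measured by RT-PCR, HpaI digestion and capillary electrophoresis. Bidirectional fit versus DMSO.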

[10] = ATG_E_Box_CIS: Attagene CIS-FACTORIAL HepG2 Assay for human Enhancer Box (E-box) (AID 2282936); conditions: HepG2 E-box cis-reporter transcription, actives raise or lower the signal
In short: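 HepG2 cells transiently transfected with multiplexed cis-element reporter units, dosed 24 h; reporter mRNA quantified by RT-PCR, 6-FAM labelling, HpaI digestion and capillary electrophoresis. E-box (USF1) signal fitted bidirectionally vs DMSO.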

[11] = ATG_M_61_CIS: Attagene CIS-FACTORIAL HepG2 Assay for M61 Transcription Factor (Internal Marker) (AID 2282937); conditions: HepG2 Attagene CIS-FACTORIAL M61 internal marker reporter; actives raise or lower the signal
In short: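 HepG2 cells transiently transfected with cis-element-driven multiple reporter transcription units, dosed for 24 h. Reporter mRNA measured by RT-PCR, 6-FAM primer-extension labelling, HpaI digestion and capillary electrophoresis; bidirectional fit versus DMSO baseline.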

[12] = ATG_EGR_CIS: Attagene CIS-FACTORIAL HepG2 Assay for human Early Growth Response 1 (EGR1) (AID 2282938); conditions: HepG2 Attagene CIS-FACTORIAL EGR reporter mRNA; actives raise or lower the signal
In short: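 HepG2 cells transiently transfected with cis-promoter-driven multiplexed reporter transcription units; reporter mRNA measured 24 h after compound dosing by RT-PCR, 6-FAM primer extension, HpaI digestion and capillary electrophoresis. Bidirectional fit versus DMSO baseline.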

[13] = ATG_M_19_CIS: Attagene CIS-FACTORIAL HepG2 Assay for M19 Transcription Factor (Internal Marker) (AID 2282939); conditions: HepG2 Attagene CIS-FACTORIAL M19 internal marker reporter; actives raise or lower the signal
In short: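 Background-control endpoint from a multiplexed HepG2 reporter panel. Cells carrying cis-regulated reporter constructs are treated 24 h, then reporter transcripts are amplified, fluorescently labelled and sized by capillary electrophoresis. DMSO defines baseline.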

[14] = ATG_ERE_CIS: Attagene CIS-FACTORIAL HepG2 Assay for Estrogen Response Element (ERE) (AID 2282940); conditions: HepG2 ERE cis-reporter, Attagene RNA transcript; actives raise or lower the signal
In short: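 Cells used were human hepatoma HepG2, transfected with multiple reporter transcription units under cis-regulatory promoters. Reporter mRNA, read 24 h post-dosing via fluorescent RT-PCR products on capillary electrophoresis, was fitted bidirectionally relative to DMSO.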

[15] = ATG_Ets_CIS: Attagene CIS-FACTORIAL HepG2 Assay for human Erythroblast Transformation Specific (ETS) (AID 2282941); conditions: HepG2 ETS cis-reporter transcription, actives raise or lower the signal
In short: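 HepG2 cells transfected with multiple cis-regulated reporter units measuring endogenous ETS-driven transcription, 24 h after dosing. Reporter mRNA quantified by RT-PCR with capillary electrophoresis; bidirectional fit relative to DMSO.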

[16] = biological target: Hepatocyte nuclear factor 3-beta (Homo sapiens) (UniProt Q9Y261); test: ATG_FoxA2_CIS: Attagene CIS-FACTORIAL HepG2 Assay for human Forkhead box A2 (FOXA2) (AID 2282942); conditions: HepG2 cis-reporter transcription factor activity, 24 h; actives raise or lower the signal
In short: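 HepG2 cells transiently transfected with multiple cis-regulated reporter transcription units, dosed for 24 h. Reporter mRNA measured by RT-PCR, 6-FAM labelling, HpaI digestion and capillary electrophoresis; bidirectional fitting against DMSO baseline.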

[17] = ATG_GATA_CIS: Attagene CIS-FACTORIAL HepG2 Assay for human GATA Binding Protein (AID 2282944); conditions: HepG2 GATA cis-element reporter, Attagene multiplex mRNA; actives raise or lower the signal
In short: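 Endogenous transcription factor activity was captured through cis-promoter-driven reporters in transfected HepG2 cells. After 24 h exposure, reporter transcripts were quantified by RT-PCR with fluorescent capillary electrophoresis, and responses fitted both directions against DMSO.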

[18] = ATG_GLI_CIS: Attagene CIS-FACTORIAL HepG2 Assay for human Zinc Finger Protein GLI1 (AID 2282945); conditions: HepG2, Attagene cis-factorial reporter mRNA, GLI element; actives raise or lower the signal
In short: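 Transiently transfected HepG2 cells report endogenous transcription factor activity via cis-element-driven reporter units. After 24 h compound exposure, reporter mRNA was measured by RT-PCR with capillary electrophoresis; bidirectional fitting against DMSO baseline.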

[19] = ATG_AP_2_CIS: Attagene CIS-FACTORIAL HepG2 Assay for human Activator Protein 2 (AP-2) (AID 2282932); conditions: HepG2 AP-2 cis-reporter, Attagene transcription factor profiling; actives raise or lower the signal
In short: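 HepG2 cells transiently transfected with cis-element reporter units and exposed for 24 h. Reporter mRNA measured by RT-PCR, FAM labelling, HpaI digestion and capillary electrophoresis. Changes in either direction fitted relative to DMSO.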

[20] = ATG_FoxO_CIS: Attagene CIS-FACTORIAL HepG2 Assay for human Forkhead box O (FoxO) (AID 2282943); conditions: HepG2 Attagene cis-reporter, FoxO element, mRNA; actives raise or lower the signal
In short: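 Read-out: fluorescence of 6-FAM-labelled reporter cDNA fragments resolved by capillary electrophoresis. Transiently transfected HepG2 cells were dosed for 24 h; activity fitted in both directions relative to DMSO controls.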

Measured: AC50

Chain of Retinoic acid receptor alpha (Homo sapiens) (P10276 whole entry, looked up): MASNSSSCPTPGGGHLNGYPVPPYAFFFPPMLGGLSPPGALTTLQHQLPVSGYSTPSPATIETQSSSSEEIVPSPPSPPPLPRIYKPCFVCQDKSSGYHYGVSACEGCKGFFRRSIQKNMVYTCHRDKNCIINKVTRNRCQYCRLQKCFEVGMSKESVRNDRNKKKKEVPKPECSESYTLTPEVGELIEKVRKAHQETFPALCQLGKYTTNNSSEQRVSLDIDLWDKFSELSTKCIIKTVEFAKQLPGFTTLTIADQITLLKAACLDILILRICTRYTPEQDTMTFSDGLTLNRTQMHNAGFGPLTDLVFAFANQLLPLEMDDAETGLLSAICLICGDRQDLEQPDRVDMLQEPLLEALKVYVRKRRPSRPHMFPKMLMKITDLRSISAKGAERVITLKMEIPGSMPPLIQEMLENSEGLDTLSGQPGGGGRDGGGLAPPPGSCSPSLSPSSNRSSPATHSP
Chain of CCAAT/enhancer-binding protein beta (Homo sapiens) (P17676 whole entry, looked up): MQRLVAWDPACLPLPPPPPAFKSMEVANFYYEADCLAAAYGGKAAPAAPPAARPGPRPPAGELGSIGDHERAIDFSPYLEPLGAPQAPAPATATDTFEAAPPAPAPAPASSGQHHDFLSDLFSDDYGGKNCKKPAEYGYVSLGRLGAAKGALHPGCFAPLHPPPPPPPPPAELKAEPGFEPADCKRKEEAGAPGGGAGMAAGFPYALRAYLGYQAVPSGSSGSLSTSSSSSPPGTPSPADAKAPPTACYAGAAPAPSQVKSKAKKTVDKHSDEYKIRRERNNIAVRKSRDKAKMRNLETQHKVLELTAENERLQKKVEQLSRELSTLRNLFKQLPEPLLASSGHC
Chain of Aryl hydrocarbon receptor (Homo sapiens) (P35869 whole entry, looked up): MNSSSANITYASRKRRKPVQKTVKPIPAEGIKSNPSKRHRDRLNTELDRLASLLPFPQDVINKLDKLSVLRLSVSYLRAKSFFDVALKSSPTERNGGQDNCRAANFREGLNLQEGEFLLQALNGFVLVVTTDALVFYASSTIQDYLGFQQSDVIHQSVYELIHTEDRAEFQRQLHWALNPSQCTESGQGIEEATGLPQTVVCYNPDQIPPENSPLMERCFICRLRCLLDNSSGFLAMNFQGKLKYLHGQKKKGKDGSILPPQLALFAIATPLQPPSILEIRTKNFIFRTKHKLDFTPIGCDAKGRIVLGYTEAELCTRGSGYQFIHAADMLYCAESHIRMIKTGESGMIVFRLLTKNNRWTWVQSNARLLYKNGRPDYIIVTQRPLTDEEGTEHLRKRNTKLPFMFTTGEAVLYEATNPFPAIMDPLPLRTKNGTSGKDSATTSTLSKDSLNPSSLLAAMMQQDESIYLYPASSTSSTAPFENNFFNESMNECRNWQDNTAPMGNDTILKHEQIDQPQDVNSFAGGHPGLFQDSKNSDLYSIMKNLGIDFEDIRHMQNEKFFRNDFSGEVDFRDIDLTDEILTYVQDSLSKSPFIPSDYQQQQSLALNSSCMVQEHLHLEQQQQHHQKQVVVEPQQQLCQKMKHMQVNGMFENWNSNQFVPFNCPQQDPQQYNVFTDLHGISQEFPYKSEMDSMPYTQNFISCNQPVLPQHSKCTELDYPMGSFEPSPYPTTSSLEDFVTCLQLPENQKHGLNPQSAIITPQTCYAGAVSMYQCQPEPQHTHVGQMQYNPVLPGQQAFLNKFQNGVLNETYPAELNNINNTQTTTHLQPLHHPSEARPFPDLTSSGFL
Chain of Hepatocyte nuclear factor 3-beta (Homo sapiens) (Q9Y261 whole entry, looked up): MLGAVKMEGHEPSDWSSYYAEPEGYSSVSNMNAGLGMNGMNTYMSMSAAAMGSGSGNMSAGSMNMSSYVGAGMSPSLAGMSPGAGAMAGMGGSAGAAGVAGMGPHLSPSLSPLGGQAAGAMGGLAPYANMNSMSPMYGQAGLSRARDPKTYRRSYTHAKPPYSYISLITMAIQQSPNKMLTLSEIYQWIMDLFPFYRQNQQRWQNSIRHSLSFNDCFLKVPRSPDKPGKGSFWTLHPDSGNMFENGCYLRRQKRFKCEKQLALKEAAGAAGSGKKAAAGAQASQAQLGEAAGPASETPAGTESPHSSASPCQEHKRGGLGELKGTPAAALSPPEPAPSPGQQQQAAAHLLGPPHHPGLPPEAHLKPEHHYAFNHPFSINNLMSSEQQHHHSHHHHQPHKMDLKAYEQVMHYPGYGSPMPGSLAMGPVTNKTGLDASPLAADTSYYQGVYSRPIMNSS
Chain of Transcription factor E2F1 (Homo sapiens) (Q01094 whole entry, looked up): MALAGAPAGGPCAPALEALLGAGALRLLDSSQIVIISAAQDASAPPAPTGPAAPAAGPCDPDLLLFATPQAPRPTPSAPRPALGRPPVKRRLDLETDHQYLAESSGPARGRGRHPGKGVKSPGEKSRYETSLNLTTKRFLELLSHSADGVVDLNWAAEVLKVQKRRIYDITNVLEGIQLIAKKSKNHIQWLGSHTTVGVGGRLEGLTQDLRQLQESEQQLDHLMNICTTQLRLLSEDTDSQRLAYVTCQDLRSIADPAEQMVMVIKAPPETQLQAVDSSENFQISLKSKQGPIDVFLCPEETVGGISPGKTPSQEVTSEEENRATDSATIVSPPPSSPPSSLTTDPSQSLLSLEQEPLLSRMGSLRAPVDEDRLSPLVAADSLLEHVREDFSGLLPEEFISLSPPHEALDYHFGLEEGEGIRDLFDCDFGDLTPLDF

CC[C@H](NC(=O)c1cc(F)ccc1NS(=O)(=O)c1cccc2cccnc12)c1ccccc1
not listed: [19] | [20]
inactive: all other assays above

Cc1ccc(C(C)C)cc1
inactive: all assays above

O=c1c(-c2ccc(O)cc2)coc2cc(O)cc(O)c12
active: [1] 27.5 µM and 50.6 µM | [2] 36.5 µM [middle of 4 runs] | [3] 19.1 µM [middle of 4 runs] | [5] 34.3 µM | [19] 29.8 µM and 52.6 µM | [8] 62.3 µM
inactive: [1] | [5] | [6] | [19] | [7] | [8] | [9] | [10] | [11] | [12] | [13] | [15] | [16] | [20] | [18]

COCC(C)OCC(C)OCC(C)O (stereo not given)
not listed: [19]
inactive: all other assays above

Clc1ccccc1C(c1ccccc1)(c1ccccc1)n1ccnc1
active: [3] 17.8 µM | [4] 1.48 µM | [5] 3.01 µM | [6] 10.4 µM | [7] 11.1 µM | [12] 8.64 µM | [14] 0.438 µM
not listed: [17] | [20]
inactive: all other assays above

CCOC(=O)O[C@H](C)OC(=O)c1ccc2c(c1)cc(C(=O)NC1CCN(C(C)C)CC1)n2Cc1cc(-c2ccc(Cl)s2)on1
active: [8] 42.2 µM | [14] 33 µM
not listed: [17]
inactive: all other assays above

COc1ccc2cc(S(=O)(=O)N[C@H](CC(=O)N[C@H](Cc3ccc(CN4[C@H](C)CCC[C@@H]4C)cc3)C(=O)N(C)C(C)C)c3ccc4c(c3)OCO4)ccc2c1
active: [1] 15.4 µM | [5] 14.7 µM | [6] 11 µM | [7] 11 µM | [9] 11 µM | [12] 11 µM
not listed: [17] | [19] | [20]
inactive: all other assays above

CCCCCCCCN(C)CCCCCCCC
active: [14] 30.2 µM
not listed: [20]
inactive: all other assays above

CN(C)C(=O)C1(N2CCCCC2)CCN(CC[C@@]2(c3ccc(Cl)c(Cl)c3)CN(C(=O)c3ccccc3)CCO2)CC1
active: [6] 0.463 µM
not listed: [17] | [20]
inactive: all other assays above

NCc1cccc(C2CCN(C(=O)c3ccc(C#Cc4ccccc4F)o3)CC2)c1
active: [1] 11 µM | [2] 11 µM | [3] 11 µM | [6] 11 µM | [12] 11 µM | [14] 2.81 µM
not listed: [17]
inactive: all other assays above

CC(=O)N1CCN(c2ccc(OC[C@H]3CO[C@](Cn4ccnc4)(c4ccc(Cl)cc4Cl)O3)cc2)CC1
active: [1] 20.7 µM | [3] 44.4 µM | [4] 43.9 µM | [5] 0.412 µM | [6] 43.5 µM | [7] 28.6 µM | [10] 54.6 µM | [12] 11.6 µM
not listed: [17] | [19]
inactive: all other assays above

CCCCCCCCOC(=O)c1cc(O)c(O)c(O)c1
active: [6] 6.37 µM
not listed: [20]
inactive: all other assays above
